*1 amine or outer side, *2 acyl side, *3 side chain or, on linkers, in order; H or OH if unused. Where a SMILES comes first, the peptide text is derived from it. Bridges are numbered along the chain shown (N, C = ends). Roman numbers before positions name the chains, in order. [ ]: non-standard residue; d: D form. ξ: configuration not given here. Actinocin(9to1) = Cc1c2oc3c(C)ccc(C(=O)[*:1])c3nc-2c(C(=O)[*:2])c(N)c1=O; ξNMeV = CNC(C(=O)O)C(C)C; ξV = CC(C)C(N)C(=O)O; Sar = CNCC(=O)O
assay: Cell Proliferation Assay against the TMD8 Cell Line (AID 651645); settings: TMD8 DLBCL cell line proliferation/viability; at 46.1 µM (top of the series) unless noted;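 further: cells exposed to compound for 48 h before reading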
From the text: One class of targeted therapeutics showing early clinical success in killing of ABC DLBCL lines are small molecule inhibitors of the Bruton tyrosine kinase (BTK) 11.
Prior to any combination assays, using an NCATS developed oncology compound library called the Mechanism of Interrogation Plate (MIPE), two well studied ABC DLBCL lines (TMD8 and HBL1) were screened using a cell viability assay (CellTiterGlo) and a 12-point titration series for each single agent. These initial experiments offered insight into the concentration range that offered the best coverage of activity and non-activity to assure relevant data is generated. In addition to the viability signature associated with this library, we examined the apoptotic response of each agent versus the TMD8 line as judged by caspase 3/7 activation. Activity was assayed at both 8 and 16 hour time-points to gain an appreciation of which agents induced an apoptotic response in a reasonable timeframe from a therapeutic exposure perspective. MIPE was also assayed for single agent viability in a human mesenchymal stem cell (hMSC) line as a surrogate of each library member's potential therapeutic index.
A total of 500 log growing TMD8 cells are seeded per well in 5 uL of a RPMI with glutamine (or Glutamax), without phenol red plus 5% FBS and 1X Pen/Strep into 1536 -solid white high base tissue culture treated Greiner One Bio Plates (789173-F) using a multidrop combi dispenser and a small sterile cassette. Compounds and controls totaling 23nL per well (negative control DMSO and positive control 9.2 uM Bortezomib-final) are immediately added to the plates using a 1536 head pin tool from Kalypsys. The plates are then covered with stainless steel gasket lids from Kalypsys and incubated for 48 hours at 37C under 95% relative humidity with 5% CO2. After 48 hours, the plates are removed and allowed to reach room temperature before 3 uL of Cell Titer Glo reagent (Promega) is added using an Aurora Flying Reagent Dispenser Bioraptor. The plates are then spun at 1000 rpms to remove bubbles and incubated for 15 minutes at room temperature before read on a ViewLux using a luminescent filter with a 10 second exposure. The relative luciferase units are used to calculated percent activity using DMSO as 100% and Bortezomib as 0%.

With `CC(NC(=O)Cc1cc(F)cc(F)c1)C(=O)NC(C(=O)OC(C)(C)C)c1ccccc1` (stereo not given) as the compound, how does the viability (% of control) read?
Its viability (% of control) is 90.6%.

With `CC[C@@H](C(=O)O)C1CC[C@H](C)C([C@@H](C)[C@H](O)[C@H](C)C(=O)[C@H](CC)C2O[C@]3(C=C[C@@H](O)[C@]4(CC[C@@](C)(C5CC[C@](O)(CC)[C@H](C)O5)O4)O3)[C@H](C)C[C@@H]2C)O1` (stereo not given in full) as the compound, how does the viability (% of control) read?
Its viability (% of control) is 2.54%.

With `Cc1c2oc3c(C)ccc(C(=O)N[C@@H]4C(=O)NC(C(C)C)C(=O)N5CCC[C@H]5C(=O)N(C)CC(=O)N(C)C(C(C)C)C(=O)O[C@@H]4C)c3nc-2c(C(=O)N[C@@H]2C(=O)NC(C(C)C)C(=O)N3CCC[C@H]3C(=O)N(C)CC(=O)N(C)C(C(C)C)C(=O)O[C@@H]2C)c(N)c1=O` (stereo not given in full) (I: T[ξV]P[Sar][ξNMeV] / II: T[ξV]P[Sar][ξNMeV]; ester I:1-I:C, II:1-II:C; linker I:N-II:N via Actinocin(9to1)) as the compound, how does the viability (% of control) read?
Its viability (% of control) is 3.49%.

Which viability (% of control) does the source give for `CNC1CCN(C(Cc2cccc(-c3ccncc3)c2)C(=O)c2sc3c(F)ccc(F)c3c2Cl)CC1` (stereo not given) here?
Its viability (% of control) is 0.928%.

Which viability (% of control) does the source give for `CN(NC(=O)CC(=O)NN(C)C(=S)c1ccccc1)C(=S)c1ccccc1` here?
The viability (% of control) was 81.1%.

With `CCCCCCCCCCCCCCCCCCOP(=O)([O-])OC1CC[N+](C)(C)CC1` as the compound, how does the viability (% of control) read?
The viability (% of control) was 102% [at 29.8 µM].

For `O=c1cc(C2=CC=CC3Sc4ccccc4SC23)oc(N2CCOCC2)c1` (stereo not given), which viability (% of control) is on record?
Its viability (% of control) is 10.5%.

For `CCC1(O)CC2CN(CCc3c([nH]c4ccccc34)[C@@](C(=O)OC)(c3cc4c(cc3OC)N(C=O)[C@H]3[C@](O)(C(=O)OC)[C@H](OC(C)=O)[C@]5(CC)C=CCN6CC[C@]43[C@@H]65)C2)C1` (stereo not given in full), which viability (% of control) is on record?
Its viability (% of control) is -0.162%.

Which viability (% of control) does the source give for `Cc1nnc(C(C)C)n1C1CC2CCC(C1)N2CC[C@H](NC(=O)C1CCC(F)(F)CC1)c1ccccc1` (stereo not given in full) here?
Its viability (% of control) is 86.2%.

With `C[C@@H]1CCN(C(=O)CC#N)C[C@@H]1N(C)c1ncnc2[nH]ccc12` as the compound, how does the viability (% of control) read?
The viability (% of control) was 76.9%.

Which viability (% of control) does the source give for `COC(=O)C1=C(C)NC(C)=C(C(=O)OCCCN2CCC(c3ccccc3)(c3ccccc3)CC2)[C@H]1c1cccc([N+](=O)[O-])c1` here?
The viability (% of control) was 2.99%.

With `CCOc1cc2ncc(C#N)c(Nc3ccc(OCc4ccccn4)c(Cl)c3)c2cc1NC(=O)/C=C/CN(C)C` as the compound, how does the viability (% of control) read?
The viability (% of control) was -0.655%.

For `O=C(O)CC/C=C\CC[C@H]1[C@@H](N2CCCCC2)[C@@H](O)C[C@@H]1OCc1ccc(-c2ccccc2)cc1`, which viability (% of control) is on record?
The viability (% of control) was 104%.

Which viability (% of control) does the source give for `CCC1(Cc2ccc(N)cc2)CCC(=O)NC1=O` (stereo not given) here?
The viability (% of control) was 97.8% [at 92.2 µM].

For `NC(=O)Nc1cc(-c2ccc(CN3CCOCC3)c(F)c2)sc1C(=O)N[C@H]1CCCNC1`, which viability (% of control) is on record?
The viability (% of control) was 1.45%.
